# Screening data from PubChem.
# RGS12 GoLoco inh = RGS12 GoLoco-Gai1 interaction inhibition. Gai1:RGS12 GoLoco peptide FP, rhodamine, 10 min. Potency, µM (top dose mostly 61.6 µM), inactives show at the highest dose activity, negative = inhibition, usual class: inhibitors. actives 0.44% (n = 230,000). AID 880; active = well fitted inhibition curve with a large enough effect, not every such curve was filed as active; inactive = no such curve, though single readings can be large or run the other way; note: potency is the fitted concentration of half-maximal effect; % is set by controls: 0 for no effect and ±100 for the full control effect; nearly all actives have a fitted effect of over 30% in size
# Target sequence (P63096 whole entry, looked up): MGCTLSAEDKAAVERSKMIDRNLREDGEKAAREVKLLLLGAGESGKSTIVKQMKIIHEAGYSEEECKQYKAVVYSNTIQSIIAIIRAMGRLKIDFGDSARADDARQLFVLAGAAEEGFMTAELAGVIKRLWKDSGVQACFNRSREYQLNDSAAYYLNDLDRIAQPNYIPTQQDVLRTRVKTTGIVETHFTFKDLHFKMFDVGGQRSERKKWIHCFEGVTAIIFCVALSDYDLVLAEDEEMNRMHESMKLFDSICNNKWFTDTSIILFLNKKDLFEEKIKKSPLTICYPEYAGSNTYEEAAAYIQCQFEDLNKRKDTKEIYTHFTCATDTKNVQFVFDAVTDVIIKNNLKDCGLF
# HTT aggregate = inhibitors of mutant huntingtin aggregate formation in PC12 cells; PC12 HttQ103-GFP aggregates, Acumen cytometry, 40 h; Potency, µM (series often up to 46.1 µM), for inactives: top-dose activity change, negative = inhibition, hits mostly inhibitors; actives 1.1% (n = 220,000); AID 1688; active = well fitted curve in the direction sought with a large enough effect; inconclusive = small, poorly fitted or top-dose-only effect, or another doubt; inactive = no such curve, though single readings can be large; an effect the other way counts as inactive or inconclusive; note: potency is the fitted concentration of half-maximal effect; % is set by controls: 0 for no effect and ±100 for the full control effect; nearly all actives have a fitted effect of over 60% in size
#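 PC12 cells with ecdysone-inducible HTT exon1 Q103-GFP, induced by 100 nM tebufenozide, given compounds in a concentration series. GFP aggregates (1–25 um, 6 SD above background) counted in lysates by laser-scanning cytometry, 488 nm excitation.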
# ALDH1A1 inh = ALDH1A1 (human) enzyme inhibition | AID 1030 | Potency, µM (series often up to 75.3 µM), for inactives: top-dose activity, negative = inhibition, usual class: inhibitors | Purified ALDH1A1, NADH fluorescence, propionaldehyde substrate | actives 7.3% (n = 220,000);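 note: potency is the fitted concentration of half-maximal effect; plate controls were no enzyme wells and a reference inhibitor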
# PNC assembly inh = inhibitors of perinucleolar compartment assembly | PC3M PTB-GFP, PNC prevalence imaging, 16 h; stronger effect = lower value | activity change (PNC), negative = inhibition, % at 10 µM | actives 3.1% (n = 140,000) | AID 2417;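 active = readout at or below -70, meaning at least 70% loss of cells showing the perinucleolar compartment, a nuclear body marking cancer cells; inconclusive = readout between -30 and a set limit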;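 note: plate controls were DMSO wells for no effect and camptothecin positive control wells for full effect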
#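 Read-out is percentage of cells bearing a perinucleolar compartment, from automated 20x imaging of fixed, Hoechst-stained PC3M PTB-GFP cells. Cells were seeded 4 h, then exposed 16 h to compound (23 nl of library stock) in duplicate plates.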
# HTT cytoprotect = protects HTT-Q103 PC12 cells, measured by ATP | PC12 HTT-Q103 induced, cytoprotection, ATP luminescence, 40 h | Potency, µM (highest dose often 56.4 µM), inactives show cytoprotection (ATP increase), actives largely listed as activators | actives 0.14% (n = 230,000) | AID 1471; active = well fitted curve in the direction sought with a large enough effect; inconclusive = small, poorly fitted or top-dose-only effect, or another doubt; inactive = no such curve, though single readings can be large; an effect the other way counts as inactive or inconclusive; note: potency is the fitted concentration of half-maximal effect; % of control where 0% means no effect; nearly all actives have a fitted effect of over 45% in size
#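 Compounds were screened for protection of PC12 cells against cell death after tebufenozide induction (100 nM final) of mutant Huntingtin exon 1 (Q103) fused to GFP.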
# HPGD block = blocks human HPGD enzyme activity. P15428. purified HPGD, NADH fluorescence kinetic, PGE2 substrate. Potency, µM, for inactives: top-dose activity change, negative = inhibition, most hits filed as inhibitors. actives 4.3% (n = 150,000); note: potency is the fitted concentration of half-maximal effect; % is set by controls: 0 for no effect and ±100 for the full control effect
# Target sequence (P15428 whole entry, looked up): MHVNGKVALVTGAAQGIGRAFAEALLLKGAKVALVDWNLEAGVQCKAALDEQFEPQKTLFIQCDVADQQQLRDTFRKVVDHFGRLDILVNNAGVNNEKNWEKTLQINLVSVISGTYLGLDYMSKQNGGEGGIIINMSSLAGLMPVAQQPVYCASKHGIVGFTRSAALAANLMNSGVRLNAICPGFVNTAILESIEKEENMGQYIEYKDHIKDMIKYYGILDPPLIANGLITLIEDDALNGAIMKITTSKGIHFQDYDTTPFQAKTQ
#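 20 nM HPGD preincubated 15 min at room temperature with compound in 50 mM Tris-HCl pH 8, 0.01% Tween 20. Started with 1 mM NAD+ and 30 uM prostaglandin E2; NADH fluorescence (360/450 nm) read 5 times over 30-s intervals, last minus first.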
# * = called active by the depositor; ? = inconclusive; nt = not tested or not shown; [ ] = remark or other dose. A selection: hits, their analogues and other compounds. The true share with any hit is near 11%. Unless noted, calls come from the whole dose curve; as a rule, active = well fitted inhibition curve with a large enough effect (not every such curve was filed as active); inconclusive = small, poorly fitted or top-dose-only effect, or another doubt; inactive = no such curve, though single readings can be large or run the other way.
SMILES,RGS12 GoLoco inh,HTT aggregate,ALDH1A1 inh,PNC assembly inh,HTT cytoprotect,HPGD block
CCc1ccc(NC(=O)CC2NCCNC2=O)cc1 (configuration not stated),-5.4%,2.2%,6.6%,3.3,-16.9%,-12.0%
CSc1ccccc1C(=O)Nc1cccc(N(C)S(C)(=O)=O)c1,6.5%,-5.4%,?,?,-10.2%,-2.0%
COCCn1c(Cc2ccccc2)nnc1SCC(=O)N1CCCCC1C (configuration not stated),9.2%,-3.7%,-9.6%,-16.4,10.8%,-9.7%
COc1ccc(S(=O)(=O)NCC2CCCN(C(=O)c3ccco3)C2)cc1 (configuration not stated),9.3%,12.2%[9.22 µM],3.98µM*,nt,6.1%[10 µM],nt
NC(N)=N/N=C\c1ccc(O)c(C(=O)O)c1,-2.8%[14.2 µM],nt,?,nt,0.6%[10 µM],?
Cc1ccc(NC(=S)NCCC(c2ccccc2)c2ccccc2)c(C)c1,7.7%,12.6µM*,?,?,14.8%[10 µM],-24.1%
CCN(CC)S(=O)(=O)c1ccc(N2CCCC2)c(NS(=O)(=O)c2ccc([N+](=O)[O-])cc2)c1,nt,?,2µM*,-8.6,13.4%[10 µM],nt
C[N+](C)(C)CCN(Cc1cccs1)c1ccccn1,2.3%[14.2 µM],nt,3.9%[13.5 µM],nt,11.5%[10 µM],-13.8%
CCC(C)(C)NC(=O)C(Sc1ccccc1)c1ccccc1 (configuration not stated),5.1%,-24.6%[9.22 µM],5.1%,nt,-5.2%[10 µM],nt
Cc1cccc(Cl)c1NC(=O)N1CCCN(c2ncccc2[N+](=O)[O-])CC1,2.3%,-7.2%[9.22 µM],-3.2%,nt,-6.4%[10 µM],nt
COc1cc(C#N)ccc1OCC(=O)Nc1cccc(S(=O)(=O)N2CCCC2)c1,132.0%,8.7%,12.6µM*,nt,-5.5%,nt
CCCc1ccc(/C=C2\C(=O)c3ccccc3C(O)=C2C(=O)OCC)cc1,-127.9%,?,?,?,-10.5%[10 µM],4.47µM*
OCCC1CN(Cc2cnc(-c3ccc(Cl)cc3)nc2)CCN1C1CCCC1 (configuration not stated),4.7%,0.9%[9.22 µM],nt,nt,8.5%[10 µM],nt
O=C(c1cnccn1)N1CCc2ccccc2C1,2.7%,13.7%,11.3%,nt,-15.5%,nt
CC(=O)Nc1ccc2c(c1)C(=O)c1ccccc1C2=O,8.4%,6.5%,3.55µM*,-3.5,-62.2%,-4.1%
Cn1cc(-c2nc3cnc(Oc4ccccc4)nc3n(C3CC3)c2=O)c2ccccc21,7.9%,nt,-0.9%,nt,-4.3%,nt
Cc1cccc([C@H]2[C@@H]3C=CC(C)C[C@@H]3C(=O)N2Cc2ccccc2)c1 (some centres not stated),-0.3%[88.7 µM],nt,?,nt,nt,-20.4%
O=C(CSc1nccc(=O)[nH]1)N1CCCc2ccccc21,-6.4%,14.5%,-14.9%,?,0.2%,-9.5%
Cc1c(C(=O)NCCc2ccccc2)oc2ccc(S(=O)(=O)N3CCOCC3)cc12,-3.0%,?,-15.3%,?,0.0%[10 µM],-10.5%
CC1=C(C(=O)N2CCOCC2)C(c2ccc(O)cc2)NC(=S)N1 (configuration not stated),2.4%,-3.0%,?,-1.7,-5.6%[10 µM],-14.4%
COc1ccc(Nc2cc(C)nc3nc(C)nn23)c(OC)c1,5.6%,5.6%,0.6%,12.9,-16.0%,8.91µM*
CCOc1cc(/C=C(\C#N)c2[nH]nc(N)c2C#N)ccc1O,34.6%,-32.1%,?,41.3,-112.0%,25.1µM*
O=C1C2CC=C(Cl)CC2C(=O)N1CN(Cc1ccco1)CN1C(=O)C2CC=C(Cl)CC2C1=O (configuration not stated),4.7%,2.3%,?,-96.3*,-16.3%,-9.5%
CS(=O)(=O)N1N=C(c2ccccc2)CC1c1ccc2c(c1)OCO2 (configuration not stated),-131.8%,-9.0%,2.38µM*,-27.3,11.3%[10 µM],-8.4%
O=C1C=C[C@@H](O)[C@H]2[C@@H]3C(=O)N(Cc4ccccc4)C(=O)[C@@H]3CC[C@H]12,nt,nt,3.16µM*,nt,4.2%[10 µM],nt
SMILES,RGS12 GoLoco inh,HTT aggregate,ALDH1A1 inh,PNC assembly inh,HTT cytoprotect,HPGD block
O=C(Nc1nc(-c2ccccc2)cs1)c1cccnc1,4.6%,-17.2%,2.7%,11.1,-1.8%,-6.5%
CC1(C)CC(=O)c2cc3c(nc2C1)CC(C)(C)CC3=O,nt,?,7.08µM*,?,-0.9%[10 µM],nt
CC(=O)c1ccc(OC(C)C)c(CSc2nc(O)cc(=O)[nH]2)c1,7.6%,?,?,12.7,16.7%,3.55µM*
CCN(Cc1ccccc1)S(=O)(=O)c1ccc2c(c1)NC(=O)CC(=O)N2,-6.0%,-4.4%,14.1µM*,nt,-10.0%,nt
CCOC(=O)c1c(N)sc(C(N)=O)c1C,11.6%,-5.6%,25.1µM*,13.8,-0.4%,?
O=C(NCC1OCCc2ccccc21)c1ccc(NC(=O)c2cccc(Br)c2)cc1 (configuration not stated),nt,?,5.4%,32.8,?,nt
S=C(c1cn(CCOc2cccc3ccccc23)c2ccccc12)N1CCCC1,21.9%,?,28.2µM*,31.4,nt,-11.4%
C=CCNC(=O)C1CC2Cn3c(nc4cc5ccccc5cc43)C2N1C (configuration not stated),-27.4%,23.8%[9.22 µM],nt,nt,-11.9%[10 µM],nt
O=C(c1cnc2nc3ccccc3n2c1)c1cc(F)ccc1O,11.6%,-7.7%,4.47µM*,nt,-50.4%,nt
COc1ccc(CC2(CO)CCN(C/C=C/c3ccccc3OC)CC2)cc1,17.3%,-27.1%[9.22 µM],2.3%,nt,27.2%[10 µM],nt
CCOC(=O)N1CCC(NS(=O)(=O)c2ccc3c(c2)CCN3C(C)=O)CC1,-2.3%,?,6.9%,?,9.7%,-6.8%
O=S(=O)(c1ccccc1)c1cnc(-c2ccccc2)nc1N1CCCCC1,12.9%,?,12.6µM*,nt,-25.6%,nt
CC(C)Cc1nnc(NC(=O)CSc2nc(O)c(-c3ccccc3)c(=O)[nH]2)s1,7.2%,-15.6%,-6.1%,nt,15.4%,nt
Cc1nc(C)c(C(=O)N/N=C/c2cc(Br)ccc2O)s1,3.2%,1.26µM*,nt,nt,-49.5%[10 µM],nt
CCOc1ccc(NC(=O)CSc2nc3ccccc3c(=O)n2CCCC(=O)NCCCN2CCCC2=O)cc1,-14.7%,-4.0%,7.94µM*,nt,-40.5%,nt
CC(C)CC(NC(=O)CNC(=O)C1O[C@@H]2OC(C)(C)O[C@@H]2[C@H]2OC(C)(C)O[C@@H]12)C(=O)O (some centres not stated),-4.7%,1.7%,11.2%,nt,-21.1%,nt
CC1C/C(=C\c2cccnc2)C(=O)/C(=C/c2cccnc2)C1 (configuration not stated),7.2%,3.55µM*,-11.2%,-116.4*,-23.6%[10 µM],-9.7%
Cc1ccccc1OCCNC(=O)/C=C/c1ccccc1,10.7%,-2.3%,?,0.5,13.8%[10 µM],-10.1%
O=C(O)c1c(-c2c3ccc(=O)cc-3oc3cc(O)ccc23)cc2ccccc2c1-c1ccccc1,4.3%[14.2 µM],nt,9.5%[13.5 µM],nt,-11.8%[10 µM],-5.7%
CC(C)Sc1nnc(NC(=O)C2CC2)s1,10.3%,-19.7%,0.0501µM*,?,1.5%,-25.5%
